Sensor-assay potency score (higher = more potent) data for 38 sequences are collected here from the OligoGym collection.
Further: reference of the scale not given here.

The first assay has as its target PEX11G. The experiment in a line: pooled miR-30 sensor sort-seq; sequence = guide strand. The following applies: shRNA.
On to TTAGTGTAGACAAACATGGCCA, for which the sensor-assay potency score (higher = more potent) was -0.26.

TAGTGTAGACAAACATGGCCAG: the sensor-assay potency score (higher = more potent) was -0.684.

The sequence TTGCTTAGTGTAGACAAACATG came in with a sensor-assay potency score (higher = more potent) of -1.38.

In turn, AAGAGTCGCAAGATGGTCCTGC had a sensor-assay potency score (higher = more potent) of 0.55.

The next assay deals with PFKFB4. The assay is described as above. As to conditions: shRNA.
In turn, TTCACTGTGAGAGCAGGCCTGA returned a sensor-assay potency score (higher = more potent) of -0.707.

TCATCTAGCGACTCGTAGGAGT yielded a sensor-assay potency score (higher = more potent) of -0.615.

Regarding TCAAGTGACTCTTAGCAGCAGG, the sensor-assay potency score (higher = more potent) was -0.462.

The sequence TTAAAGATGGTCGCTCTCCGTT came in with a sensor-assay potency score (higher = more potent) of -0.54.

In turn, TTGATATAGGACAGGTCCCTAT registered a sensor-assay potency score (higher = more potent) of -1.32.

The sequence TAGACTCTTGGCAAACTCCCTG yielded a sensor-assay potency score (higher = more potent) of 0.333.

The sequence TTTTGGTCACTGATGAACTGGG registered a sensor-assay potency score (higher = more potent) of -0.438.

Take TAGGTCTTGACCACGTCCCGGC: the sensor-assay potency score (higher = more potent) is -0.311.

As for TTTCACACTTCACAAAGCCAAC, the sensor-assay potency score (higher = more potent) is -1.28.

TATCGAGTCAGCTTCTTGGAGA: the sensor-assay potency score (higher = more potent) was -0.636.

In turn, TTTGTAGGTCTTGACCACGTCC gave a sensor-assay potency score (higher = more potent) of -0.178.

Turning to TTTCCTTTCACATTGTAGGGTT, the sensor-assay potency score (higher = more potent) amounted to 0.667.

For a further assay, the target named is PGBD3. The description is as above. As to conditions: shRNA.
Consider TTCATTTGGAACAAATTTCATG, for which the sensor-assay potency score (higher = more potent) was -0.714.

TTGTGTTCTTATGACATTCAGC yielded a sensor-assay potency score (higher = more potent) of -0.605.

Consider TTCATCAGGAGAGTCATCTTTA, for which the sensor-assay potency score (higher = more potent) was found to be 0.38.

In turn, TTTTCTTTAAAGCTACATCTGA gave a sensor-assay potency score (higher = more potent) of -0.486.

With TAAACGTAGATGGAACTTCATC, the sensor-assay potency score (higher = more potent) was -1.36.

The sequence TTTCTTTAAAGCTACATCTGAT displayed a sensor-assay potency score (higher = more potent) of -0.534.

As for TGCATTGTCAGCAACATGCAAA, the sensor-assay potency score (higher = more potent) is -1.12.

Turning to TTTGGAACAAATTTCATGCATC, the sensor-assay potency score (higher = more potent) is -0.293.

The sequence AACTTTGTCAATGTGATCCTTT yielded a sensor-assay potency score (higher = more potent) of 0.355.

TACGCTTCTGAGGTCTTCCTTT came in with a sensor-assay potency score (higher = more potent) of -0.455.

TTTGGTGGTGCTGTAACTCTAC gave a sensor-assay potency score (higher = more potent) of 0.653.

TAAAGCTACATCTGATTCCAGT showed a sensor-assay potency score (higher = more potent) of -0.329.

The target of the next assay is PGD. The description is as above. The following applies: shRNA.
Take TCAACTTTGGAGACAGTCCTAT: the sensor-assay potency score (higher = more potent) was -0.343.

Take TTGAGGTCTCGGCACCGTCTTG: the sensor-assay potency score (higher = more potent) was -1.68.

In the case of TTGAGCGTAAGAGATGATCTTG, the sensor-assay potency score (higher = more potent) was 0.0723.

With TTGGTGTGGATAAACTGCCCTG, the sensor-assay potency score (higher = more potent) was -0.35.

As to TTTCCTAGGAATACACTTCTAA, the sensor-assay potency score (higher = more potent) came out at 0.166.

Take TAGGAGGTTCTGAAGTTCCGGG: the sensor-assay potency score (higher = more potent) was -0.239.

TTTCTTATCACCATCAAACTGG came in with a sensor-assay potency score (higher = more potent) of -0.51.

The sequence TTCAGAGATGATAAGCACCGAG had a sensor-assay potency score (higher = more potent) of -0.0452.

TAGGAATACACTTCTAATGATG registered a sensor-assay potency score (higher = more potent) of -1.08.

Turning to TGACTTAAAGAAGTCGTCCAGT, the sensor-assay potency score (higher = more potent) was -0.436.
